Reference: PubChem BioAssay (NCI)
Several values for one entry are separate records, joined by “and”; a condition that tells them apart may be missing. Equal values may be shown once. About 83,000 compounds went through this panel and 20% of them were active in at least one assay; those are over-represented in the sample as a whole.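 Testing used 96-well plates and a 48-hour single-concentration exposure. Example: -40 means 40% of the starting cells died.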 A number with no mark means an inactive call. Activity calls are given as the source filed them. How the source made its calls: active means growth percent below 10; inactive means the rest.

Assays:
Test in all cases: NCI-60 one-dose screen, 48 h (100 = growth as untreated, 0 = no growth, -100 = all killed)
Conditions in all cases: 10 µM unless noted
HCT-15 colon = system: HCT-15 colon
SNB-75 CNS = system: SNB-75 CNS
U251 CNS = system: U251 CNS
PC-3 prostate = system: PC-3 prostate
SK-MEL-5 melanoma = system: SK-MEL-5 melanoma
UACC-62 melanoma = system: UACC-62 melanoma
LOX IMVI melanoma = system: LOX IMVI melanoma
SK-MEL-28 melanoma = system: SK-MEL-28 melanoma
SNB-19 CNS = system: SNB-19 CNS

SMILES	growth (HCT-15 colon)	growth (SNB-75 CNS)	growth (U251 CNS)	growth (PC-3 prostate)	growth (SK-MEL-5 melanoma)	growth (UACC-62 melanoma)	growth (LOX IMVI melanoma)	growth (SK-MEL-28 melanoma)	growth (SNB-19 CNS)
Cc1c(Cl)c(C)c(Cc2c(C)c(Cl)c(C)c(Cl)c2O)c(O)c1Cl	5.02% (active)	25%	8.95% (active)	8.74% (active)	-69.7% (active)	18.2%	4.09% (active)	26.1%	–
S=c1ccc2ccccc2[nH]1	102% and 113%	94.9% and 85.8%	96.7% and 98.1%	86.3% and 96.4%	100% and 104%	100% and 97.8%	102% and 103%	109% and 103%	99.3% and 96.6%
COc1cc(NCCCCCNC(C)C)c2ncccc2c1	96.7% and 96.6%	84.2% and 73.7%	94.8% and 85.9%	86.3% and 89.1%	98.4% and 99%	83.7%	87.3% and 82.5%	98.5% and 98.7%	96.1% and 81.2%
CCOC(=O)c1ccc(C(=N)N)cc1	103%	100%	100%	89.6%	–	108%	97.9%	120%	113%
O=C(/C=C/C=C/c1ccc2c(c1)OCO2)N1CCCCC1	101% and 95.3%	112% and 99.4%	95.1% and 102%	97.7% and 90%	97.7% and 97.9%	92% and 90%	97.7% and 101%	129% and 94.1%	97.2% and 99.6%
CN1C2C=CC(=O)C1C1C(=O)N(c3ccccc3)C(=O)C12 (configuration not stated)	42%	–	62.1%	54.8%	92%	84.3%	38.7%	95.4%	95.7%
NNC(=O)Nc1ccccc1	99.8%	–	99.1%	93.5%	101%	94.3%	98.1%	109%	102%
O=C1C2=C(Nc3cc(Cl)ccc3N2)OC1c1c[nH]c2ccc(COc3ccccc3)cc12 (configuration not stated)	82%	-2.61% (active)	52.2%	45.7%	81%	68.7%	70.2%	94%	–
Oc1ccc(O)c(-c2ccccc2)c1	22.8%	58.2%	41.4%	64.3%	–	71.3%	49.3%	77.4%	67.5%
COc1cc2c(cc1O)C(=O)CCCC2	95.3%	89.3%	96.8%	87.6%	–	106%	90.8%	111%	101%
O=c1[nH]nnc2cc(Cl)ccc12	93.9% and 104%	87.1% and 83%	97.3% and 93.8%	103% and 90.7%	–	99.8% and 101%	101%	117% and 109%	104% and 103%
CCCC(=O)Oc1ccc2ccccc2c1	109%	105%	95.5%	73.1%	97.3%	100%	101%	114%	101%
Cc1c(Cl)cc(Cl)c(N)c1Cl	104%	91.2%	99.4%	92.2%	106%	105%	99%	110%	109%
c1ccc2c[n+](Cc3ccc4ccccc4n3)ccc2c1	106%	79.7%	55.4%	50.9%	15.1%	90%	88.8%	87.6%	–
